Screens as filed in PubChem.
The sample as a whole holds a higher share of hits than the screen did.
ARNT TACC3 PPI = disruptors of ARNT/TACC3 protein interaction, primary screen, biochemical, AlphaScreen, single concentration; Transforming acidic coiled-coil-containing protein 3 (Homo sapiens), Q9Y6A5; AlphaScreen His-ARNT PAS-B/GST-TACC3 binding, luminescence; TACC3 fragment carries E629A point mutation; inhibition, % at 9.99 µM; 390,000 tested, 0.66% active;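 active = mean inhibition of replicates at least 50% and at least half of replicates each reaching 50%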;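 note: 0% = complete ARNT plus TACC3 wells and 100% = ARNT alone without TACC3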
ERp5 inh = inhibitors of ERp5-driven insulin aggregation, primary screen, biochemical, turbidity, absorbance 650 nm, single point | Protein disulfide-isomerase A6 (Homo sapiens), Q15084 | 90 min | inhibition, % at 9.99 µM | 350,000 tested, 0.05% active | AID 651711, 2012;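 active = mean replicate inhibition above about 25%, with every replicate also reaching it, limit read from the data, passing the limit was not always enough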
ALR inh = inhibitors of human ALR sulfhydryl oxidase, primary screen, biochemical, H2O2 detection, HRP-luminol luminescence, single point. purified ALR, DTT oxidation. 290,000 tested, 3.8% active. AID 485317, 2010. inhibition, % (test concentration not listed);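 active = mean replicate inhibition above about 79%, with every replicate also reaching it, limit read from the data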
NRP1-CendR mod = modulators of CendR peptide binding to NRP-1, primary screen, biochemical, fluorescence polarization, uHTS | inhibition, % at 25 µM | 360,000 tested, 0.85% active | FAM-RPARPAR peptide binding to NRP-1;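 active = inhibition or corrected inhibition above about 18%, plus a signal ratio from 0.5 to 1.5, limit read from the data, passing the limit was not always enough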
PDI inh = inhibitors of human PDI, primary screen, biochemical, turbidity, single point, plate reader; 350,000 tested, 0.052% active; AID 588391, 2011; inhibition, % at 10 µM; PDI insulin aggregation turbidity, A650, 90 min;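 active = mean inhibition across replicates of 30% or more, whatever share of single replicates reach that level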
Target sequence (P07237 whole entry, looked up): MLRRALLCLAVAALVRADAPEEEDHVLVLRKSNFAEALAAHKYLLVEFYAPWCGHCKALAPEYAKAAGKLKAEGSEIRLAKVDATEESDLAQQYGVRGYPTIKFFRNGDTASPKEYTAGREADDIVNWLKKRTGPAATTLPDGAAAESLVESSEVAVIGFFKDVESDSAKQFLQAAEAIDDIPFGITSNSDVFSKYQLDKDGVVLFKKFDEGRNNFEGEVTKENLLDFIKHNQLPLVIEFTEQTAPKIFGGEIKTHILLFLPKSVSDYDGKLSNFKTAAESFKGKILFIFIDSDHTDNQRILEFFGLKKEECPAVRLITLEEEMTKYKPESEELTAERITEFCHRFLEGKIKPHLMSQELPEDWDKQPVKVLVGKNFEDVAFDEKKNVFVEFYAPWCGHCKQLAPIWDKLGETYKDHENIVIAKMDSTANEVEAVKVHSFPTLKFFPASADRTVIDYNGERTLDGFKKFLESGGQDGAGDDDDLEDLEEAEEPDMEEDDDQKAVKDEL
PglD DTNB = C. jejuni PglD acetyltransferase inhibitors, primary screen, biochemical, DTNB colorimetric, single point | UDP-N-acetylbacillosamine N-acetyltransferase PglD (Campylobacter jejuni) | purified PglD enzyme, DTNB colorimetric CoA detection | inhibition, % at 12.5 µM | 360,000 tested, 0.098% active; in the data active = inhibition above about 16%, passing the limit was not always enough
The depositor's hits bear a star; / = no result given.

SMILES	ARNT TACC3 PPI	ERp5 inh	ALR inh	NRP1-CendR mod	PDI inh	PglD DTNB
C(CCN1CCOCC1)CN1CCOCC1	/	0	/	14	/	-5
C[C@H]1CN([C@@H](C)CO)C(=O)c2cc(NC(=O)Nc3ccc(F)cc3)ccc2O[C@@H]1CN(C)C(=O)Nc1ccccc1	-5	1	/	/	/	-4
O=C(COc1ccccc1[N+](=O)[O-])N/N=C/c1ccc(O)cc1	7	/	/	11	-2	-4
O=c1c(-c2ccc(O)cc2)coc2cc(OC3OC(CO)C(O)C(O)C3O)cc(O)c12 (stereo unspecified)	-7	-1	58	6	8	-2
CC1CCCC(C)N1C(=O)COC(=O)c1ccc(F)c(S(=O)(=O)N2CCOCC2)c1 (stereo unspecified)	10	-5	-1	23*	2	-5
CC1Cc2ccccc2N1C(=O)CSc1nc2ccccc2s1 (stereo unspecified)	-4	0	0	1	7	-7
Cn1c(SCC(=O)Nc2ccc(C(N)=O)cc2)nc2c(c1=O)SCC2	-12	-1	99*	11	2	-1
N#CNC(=Nc1ccccc1)SCc1ccc(C(=O)O)cc1	2	1	-3	1	2	/
COc1ccc2c3c([nH]c2c1)[C@H](CO)N(C(=O)C1CCOCC1)CC31CN(Cc2nccs2)C1	/	-3	/	/	/	/
O=C(COC(=O)CCNS(=O)(=O)c1ccc(Cl)cc1)NCc1ccccc1	/	1	/	-10	1	-4
CCn1c(C)nc2cc(C(=O)N/N=C/c3cccc(O)c3O)ccc21	/	0	99*	-21	6	/
Cc1ccc(-c2nc(CS(=O)CC(=O)NC3CCCC(C)C3C)c(C)o2)cc1 (stereo unspecified)	-1	-5	99*	0	-13	0
CCOc1ccc(C(=O)NCc2cccnc2)cc1[N+](=O)[O-]	-5	0	0	22*	2	/
N#Cc1cc(C(=O)c2ccccc2O)cn(-c2nccs2)c1=O	3	/	97*	132	5	/
C[C@@H]1CCCCO[C@@H](CN(C)S(=O)(=O)c2cn(C)cn2)[C@H](C)CN([C@@H](C)CO)C(=O)c2cc(NS(C)(=O)=O)ccc2O1	1	4	/	/	/	-2
Nc1ccc(C23CC4CC(CC(CO)(C4)C2)C3)cc1	-7	/	93*	9	-5	-1
CCOC(=O)CN(C(=O)CSc1nnc(CNc2ccc(C)cc2C)o1)c1ccccc1	6	1	96*	0	5	3
CCOc1ccc(-c2nc(CSCC(=O)NCc3ccco3)c(C)o2)cc1	-8	/	98*	0	4	3
COc1ccc(/C=N/N=C2/NC(=O)C(CC(=O)O)S2)cc1OCc1ccc(Cl)cc1Cl (stereo unspecified)	1	5	7	-16	1	-1
C[C@H](CO)N1C[C@H](C)[C@H](CN(C)C(=O)NC2CCCCC2)Oc2ccc(NC(=O)Nc3ccccc3)cc2C1=O	19	5	/	/	/	3
c1ccc(CCn2nnnc2C(c2cccnc2)N2CCN(c3ccccc3)CC2)cc1 (stereo unspecified)	-23	/	71	-10	8	2
CC1=CC2=NC(=O)/C(=C\c3cc(C)n(-c4ccccc4F)c3C)C(=N)N2O1	2	-1	-5	-6	-17	-2
COc1cccc(N2CCN(c3ccc4nnc(CCC(=O)Nc5cc(C)ccn5)n4n3)CC2)c1	5	-1	58	-8	6	7
O=C1c2ccccc2C(=O)c2c1cccc2N1CCCC1	20	4	/	12	1	-5
COc1ccc(-c2cc(-c3ccccc3)no2)cc1	4	1	0	1	0	3
SMILES	ARNT TACC3 PPI	ERp5 inh	ALR inh	NRP1-CendR mod	PDI inh	PglD DTNB
COc1ccc(NC2CCCN(C(=O)c3cccnc3SC)C2)cc1OC (stereo unspecified)	8	-15	100*	0	8	-2
CCN1[C@H](C(=O)NCCCN(C)C)[C@@H](CO)[C@@H]2Cn3c(ccc(-c4cccc(F)c4)c3=O)[C@@H]21	/	2	/	/	/	/
CCO[C@H]1OC(C(=O)NC2CC2)=C[C@@H](C2CC2)[C@@H]1CCCO	2	6	/	11	17	-5
COc1ccc(CCNC(=O)COC(=O)CCC(=O)c2ccc(F)cc2)cc1	-9	2	85*	2	5	-4
CCN(CC)c1ccc(N2C(=O)CSC2=S)cc1	36	-2	98*	-9	-1	4
CC(=O)N(C)C[C@@H]1Oc2cc(-c3cccc(F)c3)ccc2S(=O)(=O)N([C@@H](C)CO)C[C@H]1C	-3	-6	/	/	/	-1
CCOC(=O)/C(=N\Nc1ccccc1Cl)N1CCN(C)CC1	-4	-2	98*	-12	-11	0
COC(=O)c1ccc(CN2CC(=O)N3[C@@H](CO)[C@H](c4ccc(-c5ccccc5F)cc4)[C@@H]3C2)cc1	/	-5	/	/	/	/
CC(C)CC1(C(=O)O)NC(c2ccccc2O)C2C(=O)N(C(C)C)C(=O)C21 (stereo unspecified)	-12	6	93*	4	12	3
CC(=O)c1ccc(S(=O)(=O)NCC(=O)NC(c2nc3ccccc3[nH]2)C(C)C)cc1 (stereo unspecified)	-2	-2	99*	1	-10	-1
COc1cccc(/C=N/NC(=O)CNC(=O)c2ccco2)c1O	36*	-3	63	-14	10	/
COc1ccc(S(=O)(=O)Nc2ccc3c(c2)CC(=O)N([C@@H](C)CO)C[C@@H](C)[C@@H](CN(C)C(=O)Nc2ccccc2)O3)cc1	-2	3	/	/	/	4
COc1ccc(C)cc1S(=O)(=O)N(C)CC(=O)NC1CCCCC1	-6	/	-6	-4	12	-4
CCN(CC)c1ccc(-n2c(C)c(C(C)=O)c(C(C)=O)c2C)cc1	2	/	/	-1	-4	-3
C/C=C/c1ccc([C@H]2[C@@H](CO)N(C(=O)CC)[C@H]2CNC(=O)c2ccncc2)cc1	-5	/	/	/	/	2
O=C1CSC(=S)N1N=Cc1cccc2ccccc12	37	2	/	-26	-3	/
Cc1cccc(Nc2nc(-c3ccc(O)cc3O)cs2)n1	-3	2	97*	-6	-9	2
COCCn1c(=O)[nH]c2cc(C(=O)N3CCN(c4cccc(C(F)(F)F)c4)CC3)ccc2c1=O	-8	3	-10	1	9	1
Cc1cc(NC(=O)C2CCCN(S(=O)(=O)c3cnc[nH]3)C2)ccc1Br (stereo unspecified)	-3	6	93*	1	-1	-2
